Measurements from PubChem BioAssay (Tox21).
Records with an inconclusive call do not appear. Unmarked numbers belong to inactive results. Active and inactive are the calls of the source. The call rests on the fitted dose curve; in most records, active means well fitted inhibition curve with a large enough effect in the signal ratio in the repeat runs (not every such curve was filed as active); inconclusive means weak or mixed curves, or effect the other way; inactive means no such curve, though single readings can be large or run the other way; the % refers to the signal ratio.

Molecular target: Estrogen receptor beta (Homo sapiens) (UniProt Q92731)
Test: qHTS assay to identify small molecule antagonists of the estrogen receptor beta (ER-beta) signaling pathway (AID 1259378)
Conditions: ER-beta-UAS-bla HEK293T, beta-lactamase FRET ratio, 16 h; series mostly up to 92.4 µM; activity, negative = inhibition: at the top concentration
Source text: National Center for Advancing Translational Sciences [NCATS]
NIH Chemical Genomics Center [NCGC]
U.S. Environmental Protection Agency [EPA]
National Institutes of Environmental Health Sciences [NIEHS]
National Toxicology Program [NTP]
U.S. Food and Drug Administration [FDA]
Estrogen receptor (ER), a nuclear hormone receptor, plays an important role in development, metabolic homeostasis and reproduction. Two subtypes of ER, ER-alpha and ER-beta, have similar expression patterns with some uniqueness in both types. Endocrine disrupting chemicals (EDCs) and their interactions with steroid hormone receptors like ER causes disruption of normal endocrine function. To identify the compounds that inhibit ER signaling, an ER-beta-UAS-bla GripTite cell line (Life Technologies, Madison, WI, USA) containing a beta-lactamase reporter gene under the control of an UAS response element was used to screen Tox21 10K compound library.
Tox21 Assay Protocol Summary:
ER-beta-UAS-bla HEK293T cells were dispensed at 2,000 cells/4 uL of assay medium containing 2% charcoal stripped FBS per well into black wall/clear-bottom 1536-well plates using a Multidrop Combi (ThermoFisher Scientific, Waltham, MA) dispenser. After the assay plates were incubated at a 37C and 5% CO2 for 6 hr, 23 nL of compounds dissolved in DMSO, positive controls or DMSO only was transferred to the assay plate by a Pintool station (Kalypsys, San Diego, CA), followed by addition of 1 uL (1nM as final concentration) of 17-beta-estradiol (E2) in assay medium using a BioRAPTR FRD (Flying Reagent Dispenser, Aurora Discovery, San Diego, CA). The plates were incubated at 37C and 5% CO2 for 16 hr. Then 1 uL of LiveBLAzerTM B/G FRET substrate was added using a Flying Reagent Dispenser, the plates were incubated at room temperature for 2 hours, and fluorescence intensity was measured by an Envision plate reader (PerkinElmer, Shelton, CT).
On the % scale 0 is the no-effect control and ±100 the full control effect; potency means the concentration at half of the fitted maximal effect.

Estrogen receptor beta (Homo sapiens), sequence (Q92731 whole entry, looked up): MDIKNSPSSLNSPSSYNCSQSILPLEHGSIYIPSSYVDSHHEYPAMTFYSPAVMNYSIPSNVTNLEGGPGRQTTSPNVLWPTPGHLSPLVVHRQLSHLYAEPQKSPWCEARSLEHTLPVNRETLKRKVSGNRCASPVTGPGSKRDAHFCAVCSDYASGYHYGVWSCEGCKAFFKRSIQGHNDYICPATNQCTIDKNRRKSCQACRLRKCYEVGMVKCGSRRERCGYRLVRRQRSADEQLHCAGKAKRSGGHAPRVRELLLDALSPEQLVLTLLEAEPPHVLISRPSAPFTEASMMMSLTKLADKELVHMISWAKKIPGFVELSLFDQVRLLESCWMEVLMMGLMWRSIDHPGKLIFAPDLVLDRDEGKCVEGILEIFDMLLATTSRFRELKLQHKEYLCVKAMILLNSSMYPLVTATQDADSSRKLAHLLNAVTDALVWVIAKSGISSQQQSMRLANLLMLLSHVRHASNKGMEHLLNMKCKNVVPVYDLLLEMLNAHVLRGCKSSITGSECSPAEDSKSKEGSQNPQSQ

Compared with `CCCCOC(=O)CCS`, `CCCCC(CC)COC(=O)COc1ccc(Cl)cc1C` (stereo not given) is higher in “activity, negative = inhibition” value: -3.19% for the first, -0.422% for the second.

Compared with `O=C(O)c1cccc(O)c1`, `CCOC(=O)c1ccccc1C` is higher in “activity, negative = inhibition” value: -2.3% for the first, 5.18% for the second.

First: CC(C)=CC=O
Second: C=CC(=C)CCCC(C)(C)OC(C)=O
The “activity, negative = inhibition” value of the first is higher: 10.4% for the first, 2.95% for the second.

Compared with `NC(=O)Nc1ccc(Cl)cc1`, `O=Cc1c(Cl)cccc1Cl` is higher in “activity, negative = inhibition” value: -4.97% for the first, -1.85% for the second.

First: C=CC(=O)NCOCC(C)C
Second: C=CC(C)(O)CCCC(C)CCCC(C)CCCC(C)C (stereo not given)
The “activity, negative = inhibition” value of the first is lower: 0% for the first, 6.03% for the second.

Compared with `CO[C@H]1O[C@H](CO)[C@@H](O)[C@H](O)[C@H]1O`, `CO[Si](C)(OC)OC` is higher in “activity, negative = inhibition” value: 0.341% for the first, 1.35% for the second.

First: CCCCC/C(=C\c1ccccc1)CO
Second: Cc1ccnc2ccccc12
The “activity, negative = inhibition” value of the first is lower: 3.41% for the first, 21.1% for the second.

First: c1cnc2c(n1)CCCC2
Second: CCn1nc(C)c2c1C(=O)NCC(c1ccc(O)cc1)=N2
The “activity, negative = inhibition” value of the first is higher: -0.555% for the first, -0.951% for the second.

Going from `COc1ccccc1N=Nc1c(S(=O)(=O)O)cc2cc(S(=O)(=O)O)cc(NC(C)=O)c2c1O` to `CC[C@H](NC(=O)c1cc(F)ccc1NS(=O)(=O)c1cccc2cccnc12)c1ccccc1`, the “activity, negative = inhibition” value falls from 6.88% to -21.9%.

With `CCCCC(CC)C(=O)OCCOCCOCCOCCOC(=O)C(CC)CCCC` (stereo not given) the “activity, negative = inhibition” value was 2.24%.

Going from `CC(CCc1ccc2c(c1)OCO2)NN` (stereo not given) to `O=C1OCCN1/N=C/c1ccc([N+](=O)[O-])o1`, the “activity, negative = inhibition” value falls from -10.3% [at 42.5 µM] to -12.6% [at 42.5 µM].

First: O=C(CCC1CCN(Cc2ccccc2)CC1)c1ccc2c(c1)NCCCC2
Second: Cc1nc2ccccn2c(=O)c1CCN1CCC(C(=O)c2ccc(F)cc2)CC1
The “activity, negative = inhibition” value of the first is lower: -25.4% [at 42.5 µM] for the first, 15% [at 42.5 µM] for the second.

Going from `CCn1cc(C(=O)O)c(=O)c2cc(F)c(N3CCNCC3)nc21` to `CN1Cc2cc(C(=O)N3CCC(C4CCNCC4)CC3)ccc2N[C@@H](CC(=O)O)C1=O`, the “activity, negative = inhibition” value rises from 0.17% [at 42.5 µM] to 2.65% [at 42.5 µM].

First: CN1C(=O)CC(C)(c2ccccc2)C1=O (stereo not given)
Second: CCC(C(=O)OCCN(CC)CC)c1ccccc1 (stereo not given)
The “activity, negative = inhibition” value of the first is higher: 12% [at 42.5 µM] for the first, 0.215% [at 42.5 µM] for the second.

Going from `CN1CCCN=C1/C=C/c1cccs1` to `COC(=O)Nc1nc2ccc(C(=O)c3cccs3)cc2[nH]1`, the “activity, negative = inhibition” value rises from 2.24% [at 42.5 µM] to 3.85% [at 42.5 µM].

Compared with `CC(=O)OCC(=O)[C@@]12OC(C)(C)O[C@@H]1C[C@H]1[C@@H]3C[C@H](F)C4=CC(=O)C=C[C@]4(C)[C@@]3(F)[C@@H](O)C[C@@]12C`, `C[C@@H]1C[C@H]2[C@@H]3CCC4=CC(=O)C=C[C@]4(C)[C@@]3(F)[C@@H](O)C[C@]2(C)[C@H]1C(=O)CO` is lower in “activity, negative = inhibition” value: 2.28% [at 42.5 µM] for the first, -13.1% [at 42.5 µM] for the second.

First: N#C/C(=C1\SCC(c2ccccc2Cl)S1)n1ccnc1 (stereo not given)
Second: CC1CC(=O)NN=C1c1ccc(NCC(C)(C)NCC(O)COc2cc(Cl)ccc2C#N)cc1 (stereo not given)
The “activity, negative = inhibition” value of the first is lower: -25% [at 42.5 µM] for the first, 1.67% [at 42.5 µM] for the second.

Compared with `CCCCCCCCCCCCCCC[C@H](O)[C@@H](N)CO`, `Cn1c(=O)c2c(ncn2CC(=O)O)n(C)c1=O` is lower in “activity, negative = inhibition” value: 3.19% [at 42.5 µM] for the first, -1.17% [at 42.5 µM] for the second.

With `CC(=O)[C@H]1CC[C@H]2[C@@H]3C[C@H](C)C4=CC(=O)CC[C@]4(C)[C@H]3[C@@H](O)C[C@]12C` the “activity, negative = inhibition” value was -1.23% [at 42.5 µM].

`CO[C@@]12[C@H](COC(N)=O)C3=C(C(=O)C(C)=C(N)C3=O)N1C[C@@H]1N[C@@H]12` was tested, and the Potency was 18.8 µM (active).

For `CCCCCCCCCCCCCCCCBr`, the activity, negative = inhibition was 8% [at 19 µM].

First: CC1CN(c2cc3c(cc2F)c(=O)c(C(=O)O)cn3-c2ccc(F)cc2F)CCN1 (stereo not given)
Second: C=CCCCCCCCCCCCCCCCC
The activity, negative = inhibition of the first is lower: 1.81% [at 8.39 µM] for the first, 3.67% [at 8.39 µM] for the second.
